Source: PubChem BioAssay
KB-V1 cytotox: qHTS assay for MDR1-selective chemotherapeutics: Primary screen using the drug-selected MDR subline cells KB-V1. KB-V1 MDR cells viability, CellTiter-Glo, 72 h. Potency, µM (doses to about 46.1 µM), usual class: cytotoxic. 3.4% of 400,000 active. AID 1347076, 2019; also: nearly all actives have a fitted effect of over 60% in size
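Drug-selected KB-V1 cells, grown in DMEM lacking phenol red with 10% FBS, receive compound titrations; after three days at 37 degrees C, surviving cell ATP is quantified by CellTiter-Glo luminescence and responses normalized and curve-fitted.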
KB-3-1 cytotox: qHTS assay for MDR1-selective chemotherapeutics: Primary screen using the parental adenocarcinoma cell KB-3-1. AID 1347075, 2019. Potency, µM (highest dose often 46.1 µM), usual class: cytotoxic. KB-3-1 viability, CellTiter-Glo ATP luminescence, 72 h. 1.4% of 400,000 active; also: nearly all actives have a fitted effect of over 60% in size
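Viability of parental KB-3-1 cells, measured by CellTiter-Glo luminescence, followed a 72 h incubation at 37 °C with pinned compounds in phenol-red-free DMEM containing 10% FBS.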
MCF10A rereplic: A quantitative high throughput screen for small molecules that induce DNA re-replication in MCF 10a normal breast cells; MCF 10A DNA re-replication, Hoechst nuclear intensity, 48 h; Potency, µM (series often up to 46.1 µM), usual class: activators; 2.9% of 350,000 active; AID 624296, 2012; also: nearly all actives have a fitted effect of over 50% in size
SW480 rerep: A quantitative high throughput screen for small molecules that induce DNA re-replication in SW480 colon adenocarcinoma cells | 1.8% of 340,000 active | SW480 DNA re-replication, Hoechst DNA content imaging, 48 h | Potency, µM (doses to about 46.1 µM), actives largely listed as activators; also: nearly all actives have a fitted effect of over 55% in size
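Image-based read-out: total Hoechst fluorescence of nuclei (405 nm excitation, 500-530 nm emission), with hits raising the fraction of high-intensity nuclei. SW480 colon cells incubated 48 hr with compounds at 37 C.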
PINK1 expr mod: A Quantitative High throughput Screen to Identify Chemical Modulators of PINK1 Expression; 0.2% of 410,000 active; Potency, µM (doses to about 76.6 µM), usual class: activators; PINK1 immunofluorescence, high-content cytometry, 24 h; active = well fitted activation curve with a large enough effect; inconclusive = small, poorly fitted or top-dose-only effect; cell line not stated here; also: nearly all actives have a fitted effect of over 65% in size
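Stable cell line treated 24 h with compounds at 5 concentrations (CCCP controls), then fixed and immunostained for PINK1 plus nuclear and cell stains; PINK1 immunofluorescence quantified by laser-scanning microplate cytometry.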
Numbers stand for hits; . = inactive; ? = inconclusive; / = no result shown. In the library only some 6.7% were active in any assay of this set; here they are far more common. Unless noted, calls follow the shape of the dose curve; as a rule, active = well fitted curve in the direction sought with a large enough effect; inconclusive = small, poorly fitted or top-dose-only effect, or another doubt; inactive = no such curve, though single readings can be large; an effect the other way counts as inactive or inconclusive.

SMILES	KB-V1 cytotox	KB-3-1 cytotox	MCF10A rereplic	SW480 rerep	PINK1 expr mod
Cc1nc2ccccn2c1C(=O)/C=C/c1cccc([N+](=O)[O-])c1	?	2.6µM	?	4.1µM	.
Cc1cc(C(=O)N/N=C/c2ccc3c(c2)OCO3)c(C)o1	?	.	.	.	.
COc1ccc(-c2nnc(CSc3nc4ccccc4c(=O)n3CC(C)C)o2)cc1OC	20.6µM	.	.	.	.
CC1=C(C(=O)Nc2cccnc2)C(c2ccc(Cl)cc2)n2nc(SCc3ccccc3)nc2N1 (configuration not stated)	?	.	/	/	.
CCCCNC(=O)CSc1nc2nc(C)c(Cc3ccccc3C)c(C)n2n1	.	.	/	/	.
O=C(CCc1c[nH]c2ccccc12)N1CCC(n2c(C3CCCO3)nc3cc(C(F)(F)F)ccc32)CC1 (configuration not stated)	/	/	/	/	.
Cc1cc(C(=O)CSc2nc3ccccc3[nH]2)c(C)n1Cc1ccco1	2.06µM	?	.	.	.
CCOc1ccc(NC(=O)C2CCN(S(=O)(=O)c3ccc4c(c3)oc(=O)n4C)CC2)cc1	.	.	/	/	.
CC(=O)Nc1cccc(-c2csc(C(O)c3ccc(F)c(F)c3)n2)c1 (configuration not stated)	.	.	/	/	.
CC(=O)N(C(C)=O)c1nc(-c2ccccc2)cn1/N=C/c1ccccc1	?	?	12µM	.	.
COc1cc(N2CCCC2)c(OC)cc1/C=C(/C#N)c1ccc(Br)cc1	.	.	23.1µM	.	.
COC(=O)c1cc(C(=O)N2CCN(c3cccc(C)c3C)CC2)cc([N+](=O)[O-])c1	.	5.8µM	?	4.11µM	.
CCOCCc1nnc(NC(=O)C(=O)c2cc(C)n(-c3ccc(C)cc3C)c2C)s1	.	.	/	/	.
Cc1ccc(-n2nc(C)cc2Nc2ncc(Cl)cc2Cl)cc1	20.6µM	.	?	?	.
N#CCC(=O)N/N=C/c1cn(Cc2cccc3ccccc23)c2ccccc12	.	?	5.17µM	14.6µM	.
CCSC(N)=Nc1ccc(C(F)(F)F)cc1	/	/	/	/	.
NS(=O)(=O)c1ccc(-c2ccc(/C=C3\C(=O)Nc4cc(Cl)ccc43)o2)cc1	.	.	?	?	.
O=c1c2ccccc2[nH]c2ccc(F)cc12	.	.	9.2µM	16µM	.
CCOc1cccc2sc(Nc3nc4ccc(NC(C)=O)cc4s3)nc12	?	11.6µM	3.66µM	4.11µM	.
COCCNC(=O)CN1C(=O)COc2ccc(S(=O)(=O)N3CCCC3)cc21	.	.	/	/	.
O=C(Nc1nc(-c2ccccc2)c(C(=O)c2ccccc2)s1)c1ccc(S(=O)(=O)N2CCCC2)cc1	3.7µM	16µM	?	.	.
CCOc1ccc(NC(=O)CCS(=O)(=O)c2ccc3nc(C)sc3c2)cc1	.	.	/	/	.
CC(=O)N1CCN(c2ccc(NC(=S)NC(=O)c3ccccc3)cc2)CC1	3.7µM	.	?	.	.
FC(F)(F)c1cccc(CN2CCC(c3cc(-c4cccs4)n[nH]3)CC2)c1	?	?	13µM	?	.
CNc1oc(-c2ccc(Cl)cc2)nc1P(=O)(c1ccccc1)c1ccccc1	?	?	16.4µM	.	.
SMILES	KB-V1 cytotox	KB-3-1 cytotox	MCF10A rereplic	SW480 rerep	PINK1 expr mod
Cc1ccc(-n2c3c(cc(-c4nc(-c5ccc(Cl)cc5)cs4)c2=O)C(=O)CC(C)(C)C3)cc1C	?	.	/	/	.
CCN(CC)CCn1c(NCc2nc3ccccc3n2Cc2ccccc2)nc2ccccc21	.	.	23.1µM	?	.
CCCC(=O)N(C1CC(C)C(C#N)(C#N)C1(C#N)C#N)N(C)C (configuration not stated)	.	.	2.9µM	4.6µM	.
CCOc1ccc(-c2nn(-c3ccccc3)cc2/C=C2\SC(N)=NC2=O)cc1C	.	?	10µM	.	?
COc1ccc(/C=N/Nc2nc(-c3cccc(S(=O)(=O)N4CCCC4)c3)cs2)c(OC)c1	2.59µM	18.4µM	?	.	.
Oc1ccc(Nc2nc(-c3ccc(O)cc3)cs2)cc1	.	?	13µM	?	.
COc1ccccc1C(=O)COC(=O)c1cccc(S(=O)(=O)N2CCCC2)c1	?	.	?	.	.
Cc1ccc2ncc(C)c(C)c2c1	.	.	/	/	/
CC(Sc1nc2c(c(=O)[nH]1)CCCC2)C(=O)Nc1ccccc1C#N (configuration not stated)	.	.	.	.	.
CC(C)NCC(O)COC1CCC(C(C)(C)C)CC1 (configuration not stated)	?	23.1µM	.	?	.
CC1=C(C(=O)N2CCCCCC2)CC(CC(=O)NCCc2ccccn2)C(=O)N1Cc1ccc(F)cc1 (configuration not stated)	.	.	/	/	.
COc1ccc2c(c1)OC[C@H]1[C@H]2N2C(=O)c3cc(OC)c(OC)cc3NC(=O)[C@@]2(C)[C@H]1c1ccccc1	?	.	18µM	21µM	.
CC(=O)N/N=C/c1c(C)[nH]n(-c2ccccc2)c1=O	?	.	.	.	.
COCCCN1C(=O)C(CC(=O)NCCCN(C)C)CC(C(=O)N2CCCCCC2)=C1C (configuration not stated)	.	.	/	/	.
CCc1ccccc1Nc1cc(C(=O)NCCCN(C)C2CCCCC2)c2ccccc2n1	.	.	/	/	.
C=Cc1ccc(Cn2c(C(=O)O)c(CNCc3ccc(F)cc3)c3ccc(C)cc32)cc1	.	7.31µM	/	/	.
c1ccc(COn2nnc3ccccc32)c(COn2nnc3ccccc32)c1	16.4µM	.	?	.	.
Cc1ccccc1NC(=O)C(C)Sc1nnc(CN2CCCC2)n1Cc1ccccc1 (configuration not stated)	?	.	/	/	.
CCSc1oc(-c2ccco2)nc1S(=O)(=O)c1ccc(C)cc1	?	.	.	.	.
CCOC(=O)/C(C#N)=C/Nc1ccsc1C(=O)OC	.	.	.	.	.
COc1ccc(N=c2nc(-c3ccccc3)n(-c3ccc(C)cc3)s2)cc1	.	?	/	/	?
Cc1ccc(CCNC(=O)NCc2noc3ccc(C)cc23)cc1	.	.	/	/	.
COc1cccc(C(C(=O)NC2CCCC2)N(C(=O)c2ccco2)c2ccccc2)c1OC (configuration not stated)	?	.	.	.	.
CC(=O)Nc1ccc(NC(=O)CSc2nnc3ccc(-c4cccnc4)nn23)cc1	.	.	.	.	.
COc1ccc2[nH]cc(CCNc3ncncc3-c3cccc(C#N)c3)c2c1	/	/	/	/	.
CCC1=NN(C(=O)c2ccccc2Br)C(O)(c2ccc(Br)cc2)C1 (configuration not stated)	.	.	.	.	.
Clc1ccc(/C=C/c2nc3ccccc3[nH]2)c(Cl)c1	?	.	16.4µM	?	?
COc1ccc2oc(C(=O)OCC(=O)Nc3cc(S(=O)(=O)N4CCOCC4)ccc3OC)c(C)c2c1	.	.	.	.	.
CCOC(=O)c1c(C)[nH]c(C)c1C(=O)COC(=O)c1cccc(C)c1O	16µM	.	?	.	?
CCn1c(=O)cc(SCC(=O)NCc2ccc(C)cc2)c2ccccc21	?	?	?	.	.
